# Screening results as filed in PubChem BioAssay.
# RecA intein inh = Mtb RecA intein splicing inhibition. P9WHJ3. cell-free RecA intein splicing, fluorescence. inhibition, % (test concentration not listed). 0.75% of 290,000 active; in the data active means inhibition above about 30%;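 further: 0% = vehicle wells and 100% = reference inhibitor control wells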
# Target sequence (P9WHJ3 whole entry, looked up): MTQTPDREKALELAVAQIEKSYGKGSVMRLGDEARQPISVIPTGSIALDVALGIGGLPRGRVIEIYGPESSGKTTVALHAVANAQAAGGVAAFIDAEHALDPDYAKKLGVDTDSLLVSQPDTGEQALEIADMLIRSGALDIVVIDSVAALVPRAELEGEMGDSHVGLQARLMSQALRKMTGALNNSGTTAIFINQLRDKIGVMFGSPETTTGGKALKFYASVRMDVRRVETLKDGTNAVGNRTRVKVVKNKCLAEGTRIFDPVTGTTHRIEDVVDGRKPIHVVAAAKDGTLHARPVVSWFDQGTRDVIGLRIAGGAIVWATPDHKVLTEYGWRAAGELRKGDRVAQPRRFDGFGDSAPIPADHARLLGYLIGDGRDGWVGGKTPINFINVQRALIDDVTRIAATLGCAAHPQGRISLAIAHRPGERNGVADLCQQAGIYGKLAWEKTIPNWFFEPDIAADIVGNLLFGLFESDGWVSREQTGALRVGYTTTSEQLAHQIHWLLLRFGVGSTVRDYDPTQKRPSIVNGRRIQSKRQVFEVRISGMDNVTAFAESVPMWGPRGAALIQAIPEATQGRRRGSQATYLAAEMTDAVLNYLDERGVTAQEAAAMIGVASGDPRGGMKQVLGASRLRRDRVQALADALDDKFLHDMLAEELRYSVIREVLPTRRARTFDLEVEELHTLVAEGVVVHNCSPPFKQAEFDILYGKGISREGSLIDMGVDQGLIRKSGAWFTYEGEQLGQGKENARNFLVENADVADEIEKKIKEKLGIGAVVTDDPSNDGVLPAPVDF
# Mtb FBA inh = inhibitors of M. tuberculosis fructose-bisphosphate aldolase. purified M. tuberculosis FBA, fluorescence read-out. inhibition, % at 1 µM. 2.3% of 360,000 active. AID 588726;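 further: 0% = vehicle and 100% = reference inhibitor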
# GDH-TPI counter-1 = inhibits GDH-TPI coupling enzymes, artifact for Mtb FBA screen; GDH-TPI coupled enzyme counterscreen, NADH absorbance; inhibition, % at 4.8 µM; 1.2% of 360,000 active; AID 588335; in the data active means inhibition above about 30%;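 further: 0% = DMSO wells and 100% = wells lacking the enzyme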
# CCHFV vOTU inh = CCHFV vOTU protease inhibition; Pep-AMC fluorescence; inhibition, % at 11.5 µM; 0.55% of 370,000 active; AID 651958; in the data active means inhibition above about 30%; further: 0% = vehicle wells with enzyme and 100% = no enzyme wells
# Mtb bLac sens = beta-lactam sensitization of Mtb H37Rv. AID 434955. 0.27% of 330,000 active. M. tuberculosis H37Rv growth with meropenem, percent inhibition. inhibition, % at 25 µM; call rule not given here;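 further: growth measured after seven days incubation then overnight dye step; 0% = bacteria only wells and 100% = bacteria with antibiotic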
# Mtb FBA confirm = Mtb FBA inhibition, confirmed; shares compounds with Mtb FBA inh; purified M. tuberculosis FBA, fluorescence read-out; inhibition, % at 1 µM; 78% of 5,600 active;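 further: 0% = vehicle wells and 100% = reference inhibitor wells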
# GDH-TPI counter-2 = counter-screen for M. tuberculosis FBA inhibitors: GDH-TPI coupled enzyme inhibition. GDH-TPI coupled enzyme counterscreen, fluorescence. 81% of 5,600 active. inhibition, % at 1 µM. shares compounds with Mtb FBA inh; in the data active means inhibition above about 10%
# GDH-TPI dose = GDH-TPI dose response counter-screen for Mtb FBA; shares compounds with Mtb FBA inh; GDH-TPI coupled enzyme assay, fluorescence, artifact counterscreen; IC50, µM; 79% of 170 active; AID 652145; call rule not given here
# Active calls of the source: *; u = inconclusive; x = no result shown; + = active, no number. An excerpt weighted towards active compounds, which were near 4.2% of everything screened. Unless noted, no stated cut-off is given here; in the data, active means inhibition above about 27%; inactive means the rest.
SMILES,RecA intein inh,Mtb FBA inh,GDH-TPI counter-1,CCHFV vOTU inh,Mtb bLac sens,Mtb FBA confirm,GDH-TPI counter-2,others
CCOC(=O)c1c(C)oc2c1c(C=NC1CCS(=O)(=O)C1)c(O)c1ccccc12 (stereo not given),1.2,-1.3,11.2,25.7,1.1,x,x,
COC(=O)[C@]12C[C@H](CC(=O)NCC34CC5CC(CC(C5)C3)C4)C(=O)N(Cc3ccc4c(c3)OCO4)C1=C[C@H](C(C)C)O[C@@H]2C1CC1,x,x,x,14.4,x,x,x,
N#Cc1ccc(C(=O)NCC2CCN(C(=O)C(=O)c3cccs3)CC2)cc1,x,x,x,4.6,x,x,x,
NC(=O)C1(N2CCCCC2)CCN(C(=O)c2cccn3c(=O)c4cc(Cl)ccc4nc23)CC1,-115.8,39.9*,28.9,-60.3,-10.8,-2.0,-5.8,
Nc1nnc(N2CCCCC2)s1,-0.9,3.9,3.4,-10.4,-4.5,x,x,
CC1=CN2CC(O)CN=C2C=C1 (stereo not given),1.1,38.5*,5.4,-35.7,-11.6,127.9*,96.6*,
CCCC(=O)Nc1ccc(-c2nc3ncccc3o2)cc1,-2.3,86.8*,30.1,-41.1,1.7,21.2,16.8*,
CCCCNC(=O)C[C@@H]1C[C@]2(C(=O)OCC)CCC3=C2N(CCC3)C1=O,x,x,x,5.2,x,x,x,
CC(C)CNC(=O)COC(=O)c1cc(Cl)cc(Cl)c1N,x,78.2*,-1.0,-105.6,7.7,+,+,
COc1ccc(C2C(C#N)=C(N)Oc3cc(C)n(CCN4CCOCC4)c(=O)c32)cc1OC (stereo not given),-1.5,-1.9,17.1,-3.0,-11.3,x,x,
CCOC(=O)[C@]12CCCCC/C=C\1N(CCc1ccc(Cl)cc1)C(=O)[C@H]2CC(=O)NCC1CCCCC1,x,x,x,6.1,x,x,x,
N=c1c(C(=O)NCCN2CCOCC2)cc2c(=O)n3ccccc3nc2n1CCCN1CCOCC1,-136.5,88.4*,10.7,-74.2,5.9,155.7*,117.2*,
Cc1cc(=S)c2cccc(C)c2[nH]1,0.2,x,x,2.4,-4.0,x,x,
c1ccc2c(-c3nc4ccccc4[nH]3)cccc2c1,x,107.3*,0.4,-10.2,x,79.7*,42.2*,
CCCCC#Cc1ccccc1COC[B-](F)(F)F,x,x,x,19.5,x,x,x,
Cc1c(Cc2ccccc2)c(=O)oc2cc(OC(C)C(=O)NCC3CCC(C(=O)O)CC3)c(Cl)cc12 (stereo not given),-1.3,33.5*,28.4,-13.2,4.0,+,189.9*,
COC(=O)[C@]1(CC(C)C)NC=C(C(=O)c2ccccc2)[C@@H]1c1cccs1,x,x,x,-2.1,x,x,x,
CCOc1ccc(OCCC(=O)N(CCCOC)c2c(N)n(Cc3ccccc3)c(=O)[nH]c2=O)cc1,-2.5,-4.5,13.6,-3.0,-3.7,x,x,
c1ccc2[nH]c(-c3cscn3)nc2c1,-2.2,2.6,7.2,-3.5,-3.0,x,x,
N#Cc1ccccc1OCC(=O)OCC(=O)N1CCN(C(=O)c2ccco2)CC1,x,73.9*,13.6,-5.5,1.1,170.5*,147.1*,
CCOC(=O)Cc1cc(=O)n2[nH]c(-c3ccccc3)c(-c3ccccc3)c2n1,-2.8,42.8*,3.8,0.9,-1.9,80.5*,67.0*,
CCN(C[C@H]1[C@@H](c2ccc(C3=CCCC3)cc2)[C@H](CO)N1C(=O)c1cccnc1)S(=O)(=O)c1ccccc1[N+](=O)[O-],x,x,x,1.9,x,x,x,
COc1ccc2c(c1)cc(C(=O)N[C@@H](Cc1ccccc1)C(=O)N[C@@H](C)C(=O)O)n2C,-1.0,59.0*,14.7,1.1,-5.8,31.4*,9.0,GDH-TPI dose=2.45*
COCc1cc(N2CCN(C(=O)OC(C)(C)C)C[C@H]2C)ccc1N1CC[C@H](O)C1,x,x,x,9.9,x,x,x,
COc1cc(CCC(=O)OCC(=O)NCC2CCCCC2)cc(OC)c1OC,-1.0,0.7,0.0,-7.3,6.4,x,x,
SMILES,RecA intein inh,Mtb FBA inh,GDH-TPI counter-1,CCHFV vOTU inh,Mtb bLac sens,Mtb FBA confirm,GDH-TPI counter-2,others
CCN1CCc2c(sc3c2c(NCc2ccco2)nc2nnnn23)C1,-9.7,64.2*,7.5,-49.1,4.0,8.7,-2.2,
Nc1ccccc1-c1nc2ccccc2s1,-19.9,51.2*,6.2,-94.5,10.0,196.8*,146.8*,
NC(=O)C1CCN(C(=O)CCNS(=O)(=O)c2ccccc2F)CC1,x,36.9*,-4.6,-5.6,-2.7,11.1,6.3,GDH-TPI dose=>10
C#Cc1cccc(OCC(C)CN2CCC(C(O)(c3ccccc3)c3ccccc3)CC2)c1 (stereo not given),x,x,x,7.7,x,x,x,
FC(F)(F)c1nc2nncn2c2c1CCCCC2,1.1,35.5*,12.2,-12.6,-4.6,133.2*,117.2*,
O=C1C[C@@H](c2ccccc2)N=C2N(Cc3ccc4c(c3)OCO4)C/C(=C/c3ccccc3)N12,x,x,x,4.8,x,x,x,
Cc1csc2ncc(C(=O)NCCC(c3ccccc3)c3ccccc3)c(=O)n12,x,33.5*,18.8,-12.7,-8.6,100.8*,56.7*,
CCCN1C(=O)c2ccccc2NC1c1cc(OC)c(OC)c(OC)c1 (stereo not given),1.0,71.0*,1.9,-95.0,-7.9,136.5*,113.8*,
O=C1/C(=C\c2ccccc2)SC(=S)N1CCC(=O)N1CCCCC1CCO (stereo not given),20.9,-2.3,9.2,9.9,6.1,x,x,
C=CCN1[C@@H](C)COc2cccc(F)c2S1(=O)=O,x,x,x,-5.7,x,x,x,
COC(=O)[C@]1(C)CN(C(=O)OC(C)(C)C)C2=C1C(=O)C[C@](C)(C(=O)OC(C)(C)C)C2,x,x,x,6.3,x,x,x,
O=C(CSc1nnc(NC(=O)C2CC(=O)N(c3ccc(F)cc3)C2)s1)NCc1ccco1 (stereo not given),6.0,0.4,-2.4,-3.5,u,x,x,
CCCc1cc(=O)oc2cc(OC3CCCCC3=O)ccc12 (stereo not given),-1.2,44.7*,13.9,-22.6,1.5,25.8,22.0*,
COC(=O)[C@]12C[C@H](CC(=O)NCC34CC5CC(CC(C5)C3)C4)C(=O)N(CCc3ccc(OC)c(OC)c3)C1=C[C@H](C(C)C)O[C@@H]2C1CC1,x,x,x,20.9,x,x,x,
c1csc(-c2nc3ccccc3s2)c1,0.2,39.4*,7.3,-12.0,4.0,-1.4,-3.4,
O=C(Nc1cccc(Cl)c1)Nc1ccccc1C(=O)O,1.8,78.8*,20.2,0.6,-8.6,+,194.9*,
